Results as given in the supplement of paper PMC6555819.

Columns and labels:
Test in all cases: PBM binding z-score (relative to random genomic background probes); higher = stronger binding; sequences stand for … in GC…GCGATTGACAGCGTAGAATGAAGG
[1] = system: FXR:RXRa (NR concentration 270 nM, RXRa partner concentration 90 nM)
How it was run: (§1)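 On custom Agilent 4×180K arrays, double-stranded probes with 34-nt variable regions carried direct-repeat seeds, single-nucleotide variants, half-site ablations or random human genomic background. Ligand-free nuclear receptor dimers were applied for 1 h, and binding was read with antibodies against each partner (one per run). Binding z-scores come from regression-normalized fluorescence, with the random background probes as reference.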

[2] = system: LXRa:RXRa (NR concentration 270 nM, RXRa partner concentration 90 nM)
How it was run: as §1

[3] = system: LXRa homodimer (NR concentration 270 nM)
How it was run: as §1

[4] = system: LXRb:RXRa (NR concentration 270 nM, RXRa partner concentration 90 nM)
How it was run: as §1

[5] = system: LXRb homodimer (NR concentration 270 nM)
How it was run: as §1

[6] = system: PPARa:RXRa (NR concentration 270 nM, RXRa partner concentration 90 nM)
How it was run: as §1

[7] = system: PPARg:RXRa (NR concentration 180 nM, RXRa partner concentration 90 nM)
How it was run: as §1

[8] = system: PPARg:RXRa 270nM:90nM, anti-RXR (NR concentration 270 nM, RXRa partner concentration 90 nM)
How it was run: as §1

[9] = system: PPARg:RXRa 30nM:10nM, anti-RXR (NR concentration 30 nM, RXRa partner concentration 10 nM)
How it was run: as §1

[10] = system: PPARg:RXRa 90nM:30nM, anti-RXR (NR concentration 90 nM, RXRa partner concentration 30 nM)
How it was run: as §1

Sequence | PBM binding z-score [1] | PBM binding z-score [2] | PBM binding z-score [3] | PBM binding z-score [4] | PBM binding z-score [5] | PBM binding z-score [6] | PBM binding z-score [7] | PBM binding z-score [8] | PBM binding z-score [9] | PBM binding z-score [10]
CGAACTCGGTCACCAGGACAGTGAAGAGGTTGGA | 0.841 | 0.683 | 0.119 | -0.176 | -1.17 | 1.76 | 1.91 | 1.64 | -0.104 | 0.606
CGTCCAAGGTCACAGGAGGTCAGTGAAGACAGAT | 7.67 | 7.39 | 4.32 | 5.97 | 0.764 | 6 | 6.76 | 6.69 | 3.37 | 5.61
CGAACTAGGTCAACGACAGTGAATCTCCGCACGC | 3.59 | 2.08 | 0.0952 | 1.47 | -0.0209 | 4.54 | 7.37 | 6.13 | 3.91 | 5.64
CCGACTGGGGCAACGGTTACCATACTCAGTACGA | -0.245 | -0.501 | -0.164 | -0.317 | -1.33 | 1.25 | 3.08 | 4.07 | 2.04 | 3.93
ATATGTAGGTTAGCTGGCGTCATTCAGACTAGGC | -0.167 | 0.0704 | -0.277 | -0.239 | 0.141 | 1.69 | 2.61 | 2.43 | 0.729 | 1.81
CAAACTAGGTCAAAGGACAGTGAAAGGCGACGTA | 3.9 | 3.01 | 0.388 | 2.12 | 0.744 | 5.51 | 10.3 | 8.88 | 8.82 | 10.4
CGAACTAGGTCACCAGGACAGTGATGAGGTTGGA | 3.92 | 2.37 | 0.0863 | 1.49 | -0.567 | 4.96 | 8.57 | 6.62 | 4.75 | 6.58
AGTCAAAGTTCACGACGAGGTAACGTAAAGCACG | 7.08 | 6.16 | 3.15 | 3.94 | 0.875 | 5.45 | 7.81 | 7.17 | 4.47 | 6.41
ATATGAAGGTTAGGGTCATTCAGAAAGTAGGGAA | 5.27 | 4.18 | 1.26 | 4.52 | 1.7 | 5.23 | 4 | 4.02 | 1.82 | 2.87
GCTAGTTTGTCAGTAAAAGGTCACACACCGGTCG | 3.28 | 4.33 | 4.39 | 4.2 | 1.2 | 4.42 | 3.19 | 5.47 | 3.23 | 5.43
CGTCGGAGGACAGAAGGTCAGAGCTGTCCGCTTT | 1.32 | 1.68 | 0.0253 | 1.19 | -1.11 | 1.85 | -0.101 | 1.07 | -0.708 | 0.0661
AGTCCAAGTTCACTAGGTAACGTAAGATTCAGCT | 1.35 | 1.68 | 0.49 | 0.985 | 0.056 | 2.69 | 2.6 | 2.95 | 0.796 | 1.91
CGAACAAGGTCAAAGGACAGTGAAAGGCGACGTA | 7.69 | 5.16 | 0.368 | 4.24 | 0.892 | 6.01 | 7.72 | 6.93 | 4.75 | 6.72
CGTCCAAGGTCATGGGAGGTCAGTGAAGACAGAT | 7.92 | 7.36 | 5.12 | 6.35 | 0.656 | 6.08 | 6.25 | 6.11 | 2.74 | 5.07
CGTCAAAGTTCAAGGTTACGTAACAGAAAGCAGC | 6.96 | 5.9 | 2.46 | 4.07 | 1.18 | 5.3 | 4.97 | 5.43 | 2.35 | 4.26
ATATGTAGGTTAGGGTCACTCAGAAAGTAGGGAA | 4.33 | 3.26 | 0.67 | 3.89 | 1.47 | 5.51 | 7.42 | 6.49 | 3.96 | 6.11
ATATCTAGGTTAGGGTCATTCAGAAAGTAGGGAA | 4.54 | 4.26 | 1.73 | 4.39 | 2.24 | 5.65 | 7.73 | 6.5 | 4.33 | 6.58
CAACCTAGGTCACCGGAAGGTCAAAGTCCGCATG | 7.05 | 6.32 | 5.53 | 5.93 | 1.49 | 5.6 | 6.23 | 6.31 | 3.11 | 5.38
TATCCTAGGTCAGATCGGGCCAGTATACGCTATA | 2.81 | 3.67 | 2.41 | 2.2 | 1.81 | 2.49 | 1.46 | 2.04 | 0.691 | 1.56
AATACAGGGTCGCTAGGCCAGAGTAGGTACGAAT | 0.424 | 0.524 | -0.204 | 0.525 | -0.053 | 1.37 | 1.05 | 0.765 | 0.105 | 0.482
GCTGCTAGGTCAACTGAGGGTCAGCTAAAGCTCG | 5.12 | 4.47 | 1.48 | 3.45 | 0.289 | 4.35 | 3.55 | 4.15 | 0.901 | 2.72
CGTCCAAGGTCATAGGAGGTCATTGAAGACAGAT | 7.83 | 7.82 | 7.86 | 6.99 | 1.61 | 5.94 | 5.65 | 5.98 | 2.75 | 4.71
CGAACTAGGTCAAAGAACAGTGAAAGGCGACGTA | 3.3 | 1.96 | -0.252 | 1.43 | -0.259 | 4.66 | 8.35 | 7.08 | 5.63 | 7.35
CGTCCAAGGTCAACAGGTCAGTGAAAGCGACGTG | 7.08 | 5.58 | 1.56 | 4.45 | 0.945 | 5.84 | 5.65 | 6.07 | 2.82 | 4.88
